Results published in PubChem BioAssay (NCI).
Compounds without any hit were thinned out: in the full panel of roughly 83,000, 20% have a hit.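 Note: values are percent growth. 100 is the growth of untreated cells, values between 100 and 0 indicate rising inhibition; between -100 and 0 indicates cell death.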 A number with no mark means an inactive call. Activity calls are given as the source filed them. The calls were made as follows: active = growth percent below 10; inactive = the rest.

What was measured:
Experiment in all cases: NCI-60 one-dose screen, 48 h (100 = growth as untreated, 0 = no growth, -100 = all killed)
MOLT-4 leukemia = conditions: 10 µM
SR leukemia = conditions: 10 µM
RPMI-8226 leukemia = conditions: 10 µM
OVCAR-5 ovarian = conditions: 10 µM
OVCAR-4 ovarian = conditions: 10 µM
SK-OV-3 ovarian = conditions: 10 µM
IGROV1 ovarian = conditions: 10 µM
HS 578T breast = conditions: 10 µM
NCI/ADR-RES ovarian = conditions: 10 µM
T-47D breast = conditions: 10 µM
BT-549 breast = conditions: 10 µM
MDA-MB-435 melanoma = conditions: 10 µM
SW-620 colon = conditions: 10 µM
MCF7 breast = conditions: 10 µM unless noted
HCT-116 colon = conditions: 10 µM
HCC-2998 colon = conditions: 10 µM
OVCAR-3 ovarian = conditions: 10 µM
OVCAR-8 ovarian = conditions: 10 µM
KM12 colon = conditions: 10 µM

Compound	growth (MOLT-4 leukemia)	growth (SR leukemia)	growth (RPMI-8226 leukemia)	growth (OVCAR-5 ovarian)	growth (OVCAR-4 ovarian)	growth (SK-OV-3 ovarian)	growth (IGROV1 ovarian)	growth (HS 578T breast)	growth (NCI/ADR-RES ovarian)	growth (T-47D breast)	growth (BT-549 breast)	growth (MDA-MB-435 melanoma)	growth (SW-620 colon)	growth (MCF7 breast)	growth (HCT-116 colon)	growth (HCC-2998 colon)	growth (OVCAR-3 ovarian)	growth (OVCAR-8 ovarian)	growth (KM12 colon)
COC(=O)C1C(O)C(C)C(O)C(C)/C=C\C=C(C)C(=O)Nc2c(C)c(OC(C)=O)c3c(c2O)C(=O)C(C)=C2OCOC(=C23)C(C)=CC(C)(O)C(O)C(C)C1O (stereo not given)	51.9%	49.3%	95.3%	77%	79.4%	108%	58.7%	81.7%	105%	100%	121%	100%	94.2%	93.6%	99.9%	91.6%			
COC(C(=O)C(O)C(C)O)C1Cc2cc3cc(OC4CC(OC(C)=O)C(OC5CC(O)C(OC)C(C)O5)C(C)O4)cc(O)c3c(O)c2C(=O)C1OC1CC(OC2CC(OC3CC(C)(O)C(OC(=O)C(C)C)C(C)O3)C(O)C(C)O2)C(O)C(C)O1 (stereo not given)	-25.4% (active)	-23.4% (active)	-32.4% (active)	-43.5% (active)	-0.721% (active)	9.37% (active)	-39.4% (active)		47.4%	-24.1% (active)	-74.8% (active)	-89.4% (active)	-12% (active)		-40.2% (active)	-94.4% (active)	-4.25% (active)		
C[C@@H]1C[C@@H]([C@H](O)CC2CC(=O)NC(=O)C2)C(=O)[C@@H](C)C1	3.71% (active)	13.8%		8.45% (active)	12.8%	10.9%	11.3%	7.45% (active)	0.354% (active)	1.15% (active)	3.02% (active)	9.77% (active)	8.04% (active)		0.0527% (active)	2.14% (active)	4.14% (active)	3.4% (active)	5.65% (active)
C[CH2][Hg][S]c1ccccc1C(=O)O	0.484% (active)	-5.7% (active)	-17.6% (active)		-36.6% (active)	21.1%	16.9%	-1.53% (active)	-13.9% (active)	-80% (active)	-73.4% (active)	-12.7% (active)	-87% (active)		-88.9% (active)	59.8%		-98.1% (active)	
Cc1ccc(NC(=O)CBr)cc1	98.4%	89.5%	102%	109%	102%	86.1%		107%	106%	98.5%	139%	102%	92.8%	93.5%	106%	113%	112%		109%
